According to PubChem BioAssay (NCI):
Several values for one entry are separate records, joined by “and”; a condition that tells them apart may be missing. Equal entries are not always repeated. About 83,000 compounds went through this panel and 20% of them were active in at least one assay; those are over-represented in the sample as a whole.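 For each line, cells grew in 96-well plates with the test compound present at a single concentration for 48 hours.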 Activity calls are given as the source filed them. Rule for the calls: active = growth percent below 10; inactive = the rest.

test system: MDA-MB-468 breast; assay: NCI-60 one-dose screen, 48 h (100 = growth as untreated, 0 = no growth, -100 = all killed); settings: 10 µM unless noted

Structure (SMILES) | growth
Nc1ccc(Sc2ccc([N+](=O)[O-])c3nonc23)cc1 | 67.3% (inactive)
Cc1cc(C(=O)Nc2ncc(Cc3cccc(C(F)(F)F)c3)s2)c2ccccc2n1 | 1.69% (active)
COCCn1cc(-c2nc(-c3cc4cccnc4n3C)cs2)c2cc(OC)ccc21 | -28% (active)
COc1ccc(C(=O)NC(=O)Nc2ccc3c(c2)NC(=O)/C3=C\c2[nH]c(C)c(CCC(=O)O)c2C)c(F)c1 | 59.7% (inactive)
COc1ccc(-c2nn(-c3ccccc3)cc2/C=C2/SC(=S)N(C)C2=O)cc1 | 89.1% (inactive)
OC(CC(c1ccccc1)c1cccc2ccccc12)(c1ccccc1)c1ccccc1 (stereo not given) | 86.3% (inactive) and 84.5% (inactive)
COc1ccc(C(=O)c2cc(C)c(OC)c(C)c2)c(OC)c1OC(=O)C(Cl)Cl | 11.4% (inactive)
COc1ccc2[nH]cc(/C=N/Nc3ccnc4cc(Cl)ccc34)c2c1 | -80.8% (active)
CCCCCCCCCCCCCCCCCC1=NCCN1C(=O)OCCO | -67.1% (active)
CN1CCN(Cc2ccc(C(=O)Nc3cncc(C#Cc4cnc5cccnn45)c3)cc2C(F)(F)F)CC1 | 61.1% (inactive)
O=C(O)COc1ccc2c(=O)c3sc4c(=O)c5ccccc5c(=O)c4c3c(=O)c2c1 | 26.4% (inactive)
CCNC(=O)c1[nH]cc(-c2ccc(OC)cc2)c1-c1cc(OC)c(OC)c(OC)c1 | 18.5% (inactive)
N#Cc1ccc(-c2ccc(COc3ccc(CC4SC(=O)NC4=O)cc3)cc2)cc1 (stereo not given) | 5.4% (active)
COc1cc(C(=O)c2c(-c3ccccc3)oc3c(OC)cccc23)cc(OC)c1O | 4.03% (active)
COc1cc(N=Nc2cc(S(=O)(=O)O)cc3cc(S(=O)(=O)O)cc(O)c23)c(C)cc1N=Nc1c(S(=O)(=O)O)cc2cc(Nc3ccccc3)ccc2c1O | 115% (inactive)
Fc1ccc(Nc2nc(Nc3ccc(-c4nc5ccccc5[nH]4)cc3)c3cn[nH]c3n2)cc1 | -22.1% (active)
CCCCCCCCn1ccc2cc(NC(=O)Cn3cc(CN4CCCCCC4)nn3)ccc21 | -67.2% (active)
C[N+](C)(C)c1ncnc2nc[nH]c12 | 90.3% (inactive)
CC(=O)Nc1cc(S(=O)(=O)O)cc2cc(S(=O)(=O)O)c(N=Nc3ccccc3)c(O)c12 | 93.5% (inactive) and 101% (inactive)
N/N=C(\C(=N\N)c1ccccc1)c1ccccc1 | 94% (inactive)

Structure (SMILES) | growth
CC(C)C1=NOC(=O)C1=Cc1cn(-c2ccccc2)nc1-c1ccc(Br)cc1 | 92.2% (inactive)
CNC(=O)OC1C(O[C@H]2C[C@H]3[C@@H]4CC=C5C[C@@H](O)CC[C@]5(C)[C@H]4CC[C@]3(C)[C@H]2[C@H](C)C(=O)CCC(C)C)OCC(O)C1OC1OCC(O)C(O)C1OC(=O)c1ccc(OC)cc1 (stereo not given in full) | -0.149% (active)
C=CCn1c(SCC(=O)Nc2ccc(C(=O)/C=C/c3cc(OC)c(OC)c(OC)c3)cc2)nnc1-c1cc(-c2ccc(S(N)(=O)=O)cc2)nc2ccccc12 | 89.3% (inactive)
COc1ccc2nc3ccccc3c(NCc3ccccc3)c2c1 | -9.89% (active)
C=C(C)[C@@H]1CC[C@]2(C(=O)OC)CC[C@]3(C)[C@H](CC[C@@H]4[C@@]5(C)C/C(=C/NC(N)=S)C(=O)C(C)(C)[C@@H]5CC[C@]43C)[C@@H]12 | 103% (inactive)
O=c1ccc2ccccc2o1 | 114% (inactive)
COc1ccc(NC(=O)c2ccc3c(c2)nc(-c2cc4ccccc4[nH]c2=O)n3-c2cc(C(C)(C)C)[nH]n2)cc1 | 95% (inactive)
CC1=C(NCCN2CCCC2)C(=O)c2c(OCc3cccc(Cl)c3)cccc2C1=O | 69.6% (inactive)
C=CCN1CCCC1=O | 96.5% (inactive)
Cc1cc(C)cc(S(=O)(=O)n2ccc(-c3ccc4c(c3)CCC(C)(C)O4)n2)c1 | 54.6% (inactive)
COc1nc(OC)nc(-c2cc(C(=O)c3ccc(Br)cc3)n3cc(C)cc(C)c23)n1 | 51% (inactive)
CCCCc1ccc(C(O)(CCN2CC3CCC(CC3)C2)c2ccccc2)cc1 (stereo not given) | 97.4% (inactive)
CN(C)c1ccc(N2Cc3ccccc3OC3=C2C(=O)c2c(O)ccc(O)c2C3=O)cn1 | -59.4% (active)
O=C(/C=C/c1ccccc1)n1c(-c2ccccc2)nc2ccccc21 | 98.2% (inactive)
CCCCC1COc2cccc3c(SCC(=O)N(C)c4cccc5ccccc45)cc[n+]1c23 (stereo not given) | 92.2% (inactive)
C[Si](C)(C)Cc1ccccc1 | 104% (inactive)
Cc1ccc2c(c1)C(=O)/C(=C/c1ncc([N+](=O)[O-])n1C)O2 | 52.4% (inactive)
O=C(NC(Cc1cn(Cc2ccccc2)cn1)C(=O)O)OCC1c2ccccc2-c2ccccc21 (stereo not given) | 107% (inactive)
C/C=C(/C)C(=O)OC1C=C(CO)C(=O)C(OC(=O)C2(C)OC2C)C1C(C)C (stereo not given) | -66.8% (active)
Cc1[nH]c(C(=O)Nc2ccc(C(N)=O)cc2N2CCOC(C)C2)c(Cl)c1Cl (stereo not given) | 102% (inactive)
